Screening data: PubChem BioAssay, National Center for Advancing Translational Sciences (NCATS)
An excerpt weighted towards active compounds, which were near 12% of everything screened.
SARS PLpro yeast = qHTS of Yeast-based Assay for SARS-CoV PLP; 330,000 compounds, 0.19% hits; S. cerevisiae expressing SARS-CoV PLpro, growth rescue; Potency, µM (titrated, usually from 32.9 µM), usual class: activators; calls by dose curve; also: nearly all actives have a fitted effect of over 55% in size
AmpC inh no detg = qHTS Inhibitors of AmpC Beta-Lactamase (assay without detergent); AmpC nitrocefin hydrolysis, absorbance 480 nm, 0.0001% Triton; Potency, µM (doses to about 57.1 µM), hits mostly inhibitors; 330,000 compounds, 0.52% hits; also: nearly all actives have a fitted effect of over 20% in size
Target sequence (P00811 whole entry, looked up): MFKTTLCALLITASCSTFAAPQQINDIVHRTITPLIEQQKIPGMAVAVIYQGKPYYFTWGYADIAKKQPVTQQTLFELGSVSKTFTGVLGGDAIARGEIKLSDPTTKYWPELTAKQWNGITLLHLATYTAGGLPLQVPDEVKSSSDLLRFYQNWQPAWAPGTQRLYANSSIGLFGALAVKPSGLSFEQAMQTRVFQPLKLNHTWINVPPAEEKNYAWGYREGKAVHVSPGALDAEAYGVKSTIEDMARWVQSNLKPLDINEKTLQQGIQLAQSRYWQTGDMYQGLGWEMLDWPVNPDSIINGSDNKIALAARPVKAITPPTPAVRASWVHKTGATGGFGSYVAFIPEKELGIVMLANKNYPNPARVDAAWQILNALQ
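20 mM phosphate pH 7.0 + 0.01% (detergent screen) or 0.0001% Triton X-100; 5.3 nM AmpC reagent; cpd preinc 15 min RT; nitrocefin (800 uM stock) to start; A480 q20 s × 4 min; Activity was normalised to no-enzyme and no-compound control wells.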
Sm TGR block = qHTS Assay for the Inhibitors of Schistosoma Mansoni Peroxiredoxins. 360,000 compounds, 3% hits. Schistosoma mansoni thioredoxin glutathione reductase (TGR), Q962Y6. purified TGR, DTNB reduction, TNB absorbance 405 nm. Potency, µM (top dose mostly 114 µM), most hits filed as inhibitors; also: nearly all actives have a fitted effect of over 60% in size
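TGR 20 nM + NADPH 100 uM (dispensed conc.), cpd preinc 15 min RT; start with NADPH (500 uM addition) then DTNB (15 mM addition). Kinetic TNB absorbance, 405 nm filter. Four-parameter Hill fit across titration.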
Pf growth 48h = Primary qHTS for delayed death inhibitors of the malarial parasite plastid, 48 hour incubation | P. falciparum luciferase growth in erythrocytes, 48 h | Potency, µM (highest dose often 28.7 µM), usual class: inhibitors | 310,000 compounds, 5.9% hits | AID 504832, 2011
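In quantitative HTS format, infected erythrocytes bearing luciferase-reporter parasites were treated for a single generation at 37 C. Luminescence after adding detection reagent served as the growth measure.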
Pf growth 96h = Primary qHTS for delayed death inhibitors of the malarial parasite plastid, 96 hour incubation; P. falciparum luciferase reporter growth, 96 h; Potency, µM (titrated, usually from 28.7 µM), actives largely listed as inhibitors; 320,000 compounds, 6.9% hits
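96 h incubation, 37 C, 5% CO2, of luciferase-reporter P. falciparum-infected RBCs (2% hematocrit, 0.05% parasitemia final) with test compounds; endpoint luminescence.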
AmpC detergent = qHTS Inhibitors of AmpC Beta-Lactamase (assay with detergent); P00811; AmpC hydrolysis of nitrocefin, absorbance 480 nm, 0.01% Triton; Potency, µM (series often up to 114 µM), hits mostly inhibitors; 370,000 compounds, 0.041% hits; AID 485294, 2010; also: nearly all actives have a fitted effect of over 25% in size
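20 mM phosphate pH 7.0 + 0.01% (detergent screen) or 0.0001% Triton X-100; 5.3 nM AmpC reagent; cpd preinc 15 min RT; nitrocefin (800 uM stock) to start; A480 q20 s × 4 min; Activity was normalised to no-enzyme and no-compound control wells.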
Hits are given with their value; – = inactive; ? = inconclusive; · = not tested or not shown; [ ] = another dose, or the depositor's remark. Unless noted, calls follow the shape of the dose curve; as a rule, active = well fitted curve in the direction sought with a large enough effect; inconclusive = small, poorly fitted or top-dose-only effect, or another doubt; inactive = no such curve, though single readings can be large; an effect the other way counts as inactive or inconclusive.

SMILES	SARS PLpro yeast	AmpC inh no detg	Sm TGR block	Pf growth 48h	Pf growth 96h	AmpC detergent
COc1ccc(C2=NN(C(=S)Nc3ccccc3)C(c3ccccc3)C2)cc1 (centres undefined)	–	25µM	–	15µM	–	–
COc1ccc(SC[C@H](Cc2ccccc2)N2CC[C@@H](C(C)(C)C)CCC2=O)cc1	–	–	–	11.7µM	?	–
O=C(NCCC1CCCCN1S(=O)(=O)c1ccccc1)C(=O)NCc1ccccc1F (centres undefined)	–	–	–	–	?	–
Cc1ccccc1OCc1nc2ccccc2c(=O)n1/N=C/c1ccco1	–	–	40µM	–	?	–
CC1CCCCC1NC(=O)CSc1nnc(CC(=O)Nc2ccccc2F)n1C (centres undefined)	–	–	–	–	–	–
COCCOC(=O)c1[nH]c2c(c1C)C(=O)CC(c1ccc(N(C)C)cc1)C2 (centres undefined)	–	–	–	12µM	?	–
COc1ccc(C(=O)Nc2ccc3nc(N4CCN(C)CC4)cc(C)c3c2)c(OC)c1	–	–	–	7.4µM	–	–
Cc1cc(C)c(S(=O)(=O)NCC(c2cccs2)S(=O)(=O)c2ccccc2)c(C)c1 (centres undefined)	·	·	0.32µM	·	·	–
CN1CCN(CCCN2c3ccccc3Sc3ccc(C(F)(F)F)cc32)CC1	–	–	–	10µM	9.3µM	–
CCOc1ccc(NS(=O)(=O)c2ccc(C(=O)NCCN3CCOCC3)cc2)cc1	–	–	–	–	–	–
CCC1C(=O)C(CC)C(c2ccccc2)NC1c1ccccc1 (centres undefined)	–	–	–	–	–	–
O=C1C(c2ccccc2)=[N+]([O-])c2ccccc21	–	–	?	0.657µM	0.37µM	?
CCOC(=O)C1CCCN(C(=O)c2ccc(Cn3c(=S)[nH]c4cc(C(=O)OC)ccc4c3=O)cc2)C1 (centres undefined)	–	–	–	?	12µM	?
CCc1ccccc1NC(=O)c1cccc(NC(=O)/C=C/c2ccco2)c1	–	–	20µM	–	–	–
O=S(=O)(Nc1cccc(C(F)(F)F)c1)c1cnc[nH]1	–	–	–	–	10µM	–
Cc1ccc(C(C(=O)NC2CCCCC2)N2CCOCC2)cc1 (centres undefined)	–	–	–	–	10µM	–
CNC(=S)N(Cc1ccc(OC)cc1)C1CC(=O)N(c2ccc(Cl)cc2)C1=O (centres undefined)	–	–	–	?	0.93µM	?
CC(=O)C1=C(C)NC(SCC(=O)c2ccc(F)cc2)=C(C#N)C1CC(C)C (centres undefined)	–	–	?	?	8.3µM	?
O=C(Nc1nc2c(s1)CCCCCC2)Nc1ccc(F)cc1F	·	·	–	·	·	–
Cc1ccc(OC(=O)CSc2nnc(CNC(=O)c3ccccc3)o2)cc1	·	·	–	·	·	–
Cc1cc(C)n(-c2ccc(NC(=O)C3CCN(Cc4cc(C)c(C)o4)CC3)cc2)n1	–	–	?	?	–	–
C/C(=N/NC(=O)c1ccc(C)s1)c1cccnc1	–	–	–	–	–	–
CSc1ccc(CCCCCCOC(=O)C(C)(C)C)cc1	–	–	–	–	–	–
COc1cccc(N2CCN(C3CC(=O)N(c4ccc(F)c(Cl)c4)C3=O)CC2)c1 (centres undefined)	–	–	50µM	–	·	–
CCOc1ccc(/C=C2\SC(=S)N(CC(=O)N(CCO)C(C)(C)C)C2=O)cc1	–	–	·	–	–	–
SMILES	SARS PLpro yeast	AmpC inh no detg	Sm TGR block	Pf growth 48h	Pf growth 96h	AmpC detergent
CC(C)c1ccc(NC(=O)c2cc3c(=O)oc4ccccc4c3s2)cc1	·	·	–	·	·	–
COC(CSc1ncnc2c1oc1nc3c(cc12)COC(C)(C)C3)OC	–	–	28.2µM	–	?	–
O=C(NCc1cccnc1)c1sc2cc(Cl)ccc2c1Cl	–	–	–	–	–	?
C[N+]1(CC(=O)OCCCc2ccccc2)CCOCC1	–	–	–	–	–	–
CCOc1cc(NC(=S)NCC2CCCO2)c(OCC)cc1NC(=O)c1ccccc1 (centres undefined)	–	–	–	?	?	–
Cc1ccc(CCNC(=O)c2ccc(CS(=O)(=O)c3ccc(Br)cc3)o2)cc1	·	·	–	·	·	–
Cc1nc([N+](=O)[O-])c(Br)n1CC(=O)c1ccc(Br)cc1	–	–	11.2µM	·	?	?
CCN(C(=O)CSc1nnc(-c2c[nH]c3ccccc23)n1C1CC1)C1CCS(=O)(=O)C1 (centres undefined)	–	–	–	?	?	?
O=C(NCc1ccc(Cl)cc1)C1CCN(S(=O)(=O)c2ccc3c(c2)CCCN3C(=O)C2CCC2)CC1	·	·	–	·	·	–
Cc1cccc(-n2c(SCC(=O)NCc3ccc4c(c3)OCO4)nc3ccccc3c2=O)c1	–	–	–	?	?	–
COc1ccc(N2CCN(C(=O)c3ccc4c(c3)N(Cc3ccc(F)cc3)C(=O)c3ccccc3S4=O)CC2)cc1 (centres undefined)	·	·	–	·	·	–
CC(C)Oc1ccc(CNC(=O)C2CCN(C(=O)N3CC(C)Oc4ccccc43)CC2)cc1 (centres undefined)	·	·	–	·	·	–
Nc1c(C(=O)CSc2nnnn2-c2ccc(O)cc2)c(=O)[nH]c(=O)n1C1CC1	–	–	–	–	?	–
COc1cccc(-c2nc3c(c(SCC(=O)Nc4cc(C)ccc4C)n2)Cc2c(CO)cnc(C)c2O3)c1	·	·	–	·	·	–
Cc1cc2ncn(CCOc3ccccc3C#N)c2cc1C	–	–	–	?	13.1µM	–
C=C(C)C(=O)N1CC2(CC(c3cccc(NC(=O)COc4ccc(Cl)cc4)c3)=NO2)C[C@@H]1C(N)=O (some centres undefined)	–	–	–	?	?	–
Cc1nc([N+](=O)[O-])cn1Cc1cccc2ccccc12	–	–	–	10µM	–	–
Cc1cc(C)nc(NS(=O)(=O)c2ccc(NC(=O)c3ccc(S(=O)(=O)N4CC(C)OC(C)C4)cc3)cc2)n1 (centres undefined)	–	–	–	?	?	–
Cc1ccc(S(=O)(=O)c2cnc(SCC(=O)Nc3ccc4c(c3)OCCO4)[nH]c2=O)cc1	·	·	–	·	·	–
CCOc1ccccc1N1CC(C(=O)Nc2ccccc2N2CCOCC2)CC1=O (centres undefined)	–	–	–	?	?	?
O=C(Nc1ccc(N2CCCC2)cc1)c1cccc(-c2cc3ccccc3oc2=O)c1	–	–	–	–	0.41µM	–
